Here are results for 36 compounds from PubChem BioAssay.

The experiment has as its system glycogen synthase kinase-3 (GSK3A per assay name; protocol says GSK3B). The experiment is described as follows: compounds binding glycogen synthase kinase-3 – biochemical, small-molecule microarray, 635 nm fluorescence, GSK3A, primary screen (AID 1103). Further: the record names both GSK3A and GSK3B. The conditions noted are these: fluorescence 635 nm, higher = more signal.
Take `CCOC(=O)C[C@H]1[C@H](OC(=O)c2cc3ccccc3oc2=O)[C@@H](NC(=O)c2ccc3ccccc3n2)c2cc(OCCCO)ccc2N1C(=O)c1ccc2ccccc2n1`: the composite z-score was 0.743.
In the case of `CN1C(=O)C2C=CC(C(O)C3CCCCC3)N(N(c3ccccc3)c3ccccc3)C2C1=O` (stereo unspecified) it was -1.14; in that of `COc1ccccc1CN1C(=O)c2ccccc2[C@@H](C(=O)NCC(C)C)[C@@H]1c1ccc(CO)cc1`, -0.0674; in that of `COC(=O)[C@@]1(Cc2ccccc2)[C@H]2c3cc(C(=O)N(C)C)n(Cc4ccc(O)c(OC)c4)c3C[C@H]2CN1C(=O)c1ccccc1`, 0.255.
As for `CCOC(=O)C[C@H]1[C@H](OC(=O)c2ccccc2-c2ccccc2)[C@@H](NC(=O)c2ccccc2)c2cc(OCCCO)ccc2N1C(=O)Cc1ccc(OC)cc1`, the figure is -0.519; as for `CCC[C@@H]1C[C@@]1(CCC)[C@@H](NC(=O)c1ccco1)c1ccc(Cl)cc1`, -2.1; as for `CN(C)CCCN1C(=O)[C@@]2(Cc3ccccc31)c1ccccc1C(=O)N(Cc1ccccc1)[C@H]2c1ccc(CO)cc1`, 0.54.
In the case of `O=C(NCc1ccccc1)[C@]1(Cc2ccccc2)N=C(c2ccc(OCCCO)cc2)O[C@@H]1c1ccccc1` it was 0.789; in that of `O=C1c2ccccc2[C@](Cc2ccccc2I)(C(=O)NC2CC2)[C@H](c2ccc(CO)cc2)N1Cc1ccccc1Cl`, 1.28.
`C=C(C(=O)CC[C@H](OC(=O)c1cccnc1)c1ccc(OCCO)cc1)C(C)C` yielded a composite z-score of -0.0404.
Turning to `COCCOC(=O)N1C(=O)[C@@]2(c3cc(C#CCCO)ccc31)[C@H](C(=O)N1CCc3cc(OC)c(OC)cc3C1)[C@H]1C(=O)O[C@H](c3ccccc3)[C@H](c3ccccc3)N1[C@@H]2c1ccc(OCCO)cc1`, the composite z-score came out at 1.2.
`C[N+](C)(C)CCCC[C@@H]1NC(=O)[C@H]2C[C@@H](C(=O)NCCCCCCN)[C@@H](c3cccc(OCCO)c3)N2C1=O`: the composite z-score is 1.33.
As for `COC(=O)C(CC#Cc1ccc2c(c1)[C@]1(C(=O)N2)[C@H](c2ccc(O)cc2)N2[C@H](c3ccccc3)[C@H](c3ccccc3)OC(=O)[C@H]2[C@@H]1C(N)=O)C(=O)OC`, the figure is -1.29.
In the case of `CN(C)C(=O)[C@@]1(CCC(=O)OC(C)(C)C)N=C(c2ccc(OCCCO)cc2)O[C@H]1c1ccccc1N=[N+]=[N-]` it was 0.253; in that of `CCOC(=O)C[C@H]1[C@H](OC(=O)Cc2ccc3c(c2)OCO3)[C@@H](NC(=O)c2ccccc2)c2cc(OCCCO)ccc2N1C(=O)c1ccc2ccccc2n1`, 0.329.
In the case of `O=[N+]([O-])c1ccc(C[n+]2ccc(-c3ccc(CO)cc3)cc2)o1` it was 0.213; in that of `NC(=O)[C@H]1[C@@H]2C(=O)O[C@@H](c3ccccc3)[C@@H](c3ccccc3)N2[C@@H](c2ccc(O)cc2)[C@]12C(=O)Nc1ccc(C#CC3(O)CCCCCC3)cc12`, 1.31.
As for `CN(C)C(=O)[C@@]1(Cc2ccccc2N=[N+]=[N-])N=C(c2ccc(OCCCO)cc2)O[C@H]1c1ccccc1N=[N+]=[N-]`, the composite z-score stood at 1.29.
As for `NC(=O)NCC#Cc1ccc2c(c1)[C@]1(C(=O)N2)[C@H](c2ccc(O)cc2)N2[C@H](c3ccccc3)[C@H](c3ccccc3)OC(=O)[C@H]2[C@@H]1C(N)=O`, the figure is -1.08; as for `NC(=O)NCC#Cc1ccc2c(c1)[C@]1(C(=O)N2)[C@H](c2ccc(OCCO)cc2)N2[C@H](c3ccccc3)[C@H](c3ccccc3)OC(=O)[C@H]2[C@@H]1C(=O)N1CCN(c2ncccn2)CC1`, 0.0283; as for `O=C1N(Cc2ccccc2)c2ccccc2[C@H]2OC(c3ccc(OCCCO)cc3)=N[C@@]12CCS(=O)(=O)c1ccccc1`, 1.31.
As for `COCC(=C=CC[C@@H](O)c1ccccc1OCCO)C[C@@H](O)c1ccccn1`, the figure is 0.207; as for `COc1ccc(C#Cc2ccc3c(c2)[C@]2(C(=O)N3)[C@H](c3ccc(OCCO)cc3)N3[C@H](c4ccccc4)[C@H](c4ccccc4)OC(=O)[C@H]3[C@@H]2C(=O)N2CCN(c3ncccn3)CC2)cc1`, 0.693; as for `COc1ccc(C(=O)Nc2ccc3c(c2)[C@]2(O[C@@H](CCO)[C@H]([Si](C)(C)c4ccc(OC)cc4)[C@H]2C)C(=O)N3Cc2ccccc2)cc1`, 0.3.
In the case of `CC(C)C[C@@H]1NC(=O)[C@@]23C(=O)N[C@@H](Cc4ccccc4)C2[C@H](C)[C@@]2(C)O[C@H]2C3/C=C/C/C=C\CNC(=O)[C@@H]2CCCN2C1=O` (stereo partly specified) it was -0.623.
In turn, `Cc1cc(C)c(C(O)C2C=CC3C(=O)N(c4ccccc4)C(=O)C3N2Nc2ccc([N+](=O)[O-])cc2)c(C)c1` (stereo unspecified) showed a composite z-score of 1.3.
In the case of `CC[C@@H]1[C@@H]2C3C(=O)N(CC)C(=O)C3CC(=O)[C@@H]2[C@H](c2ccc(C)cc2)N1S(=O)(=O)c1ccc(C)cc1` (stereo partly specified) it was 1.31; in that of `C=CCNC(=O)[C@@H]1[C@H]2C(=O)O[C@H](c3ccccc3)[C@H](c3ccccc3)N2[C@H](c2ccc(O)cc2)[C@@]12C(=O)Nc1ccc(C#CCCO)cc12`, -1.07; in that of `O=C1NC(=O)C2C1C=CC(C(O)c1ccc(-c3ccccc3)s1)N2Nc1ccccn1` (stereo unspecified), -0.316.
As for `OCCCC1=CC(c2cccs2)N(Cc2cccc(OC(F)(F)F)c2)CC1` (stereo unspecified), the figure is -0.729; as for `O=C1OCC=C[C@H]2OC34C=CCN(CCN5CCOCC5)C(=O)[C@H]3N(CCCCCO)C(=O)[C@@H]4[C@@H]12` (stereo partly specified), -0.0692.
Consider `CCCN1C(=O)[C@@]2(Cc3ccccc3)N=C(c3ccc(OCCCO)cc3)O[C@H]2c2ccccc21`, for which the composite z-score came out at 1.14.
In the case of `C[N+](C)(C)CCCC[C@@H]1NC(=O)[C@@H]2C[C@H](C(=O)O)[C@H](c3cccc(OCCO)c3)N2C1=O` it was -0.144; in that of `C/C=C/[C@@H](CCn1cc([C@H](O)c2ccccc2)nn1)[Si](C)(C)c1ccc(OC)cc1`, -0.507; in that of `CCN(CC)c1ccc(N2CC=CC34O[C@@H]5/C=C\CCCOC(=O)C5[C@H]3C(=O)N(CCCCCCO)[C@@H]4C2=O)cc1` (stereo partly specified), -0.521.
In the case of `COC(=O)[C@@]1(Cc2ccc(OC)cc2)[C@H]2c3cc(C(=O)N4CCCC4)n(CCF)c3C[C@H]2CN1C(=O)c1ccccc1` it was 0.383.
